Results as given in PubChem BioAssay (NCATS).
Inconclusive results are not listed. The source made the active and inactive calls. Unless noted, the call rests on the fitted dose curve; in most records, active means well fitted curve in the direction sought with a large enough effect; inconclusive means small, poorly fitted or top-dose-only effect, or another doubt; inactive means no such curve, though single readings can be large; an effect the other way counts as inactive or inconclusive.

Assays:
[1] = target: Lysosomal acid glucosylceramidase (Homo sapiens) (UniProt P04062); assay: Glucocerebrosidase-p2 (AID 348; in the data active means potency below about 10 µM; further: potency means the concentration at half of the fitted maximal effect); conditions: purified GBA, blue fluorogenic substrate, 40 min
Chain of Lysosomal acid glucosylceramidase (Homo sapiens) (P04062 whole entry, looked up): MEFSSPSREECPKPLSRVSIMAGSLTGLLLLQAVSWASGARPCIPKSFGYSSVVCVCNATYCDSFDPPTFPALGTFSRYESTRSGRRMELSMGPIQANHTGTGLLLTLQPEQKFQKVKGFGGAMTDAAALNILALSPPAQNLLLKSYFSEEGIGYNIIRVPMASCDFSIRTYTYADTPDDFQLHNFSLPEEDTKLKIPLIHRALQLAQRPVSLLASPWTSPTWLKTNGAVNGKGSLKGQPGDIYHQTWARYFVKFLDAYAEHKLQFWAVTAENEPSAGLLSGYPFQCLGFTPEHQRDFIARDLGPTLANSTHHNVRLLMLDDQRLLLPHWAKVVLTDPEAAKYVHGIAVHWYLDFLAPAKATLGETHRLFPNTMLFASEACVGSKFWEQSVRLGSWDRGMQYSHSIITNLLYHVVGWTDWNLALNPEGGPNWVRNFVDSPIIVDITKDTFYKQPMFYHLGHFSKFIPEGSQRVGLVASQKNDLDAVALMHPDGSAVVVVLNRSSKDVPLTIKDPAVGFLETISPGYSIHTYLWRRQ
How it was run: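 Compounds titrated from 0.6 nM upwards against 0.2 nM enzyme in pH 5.9 citric acid/KH2PO4, taurocholate, tween-20; blue fluorogenic substrate 80 uM, 40 min room temperature, stopped and read Ex 365/Em 440 for AC50.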

[2] = AP1 Signaling Pathway (AID 357; active means well fitted curve in either direction with a large enough effect, not every such curve was filed as active;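 further: ME-180 reporter cells stimulated with EGF at its EC50 level; on the % scale 0 is the no-effect control and ±100 the full control effect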); conditions: ME-180 AP-1-bla reporter, EGF-induced, beta-lactamase ratio, 5 h; at 7.69 µM (top of the series) unless noted
How it was run: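 Read-out was the 460nm/530nm emission ratio (excitation 405nm) after CCF4 loading for 2.5 hours at room temperature. Cells carried an AP-1-driven beta-lactamase reporter, were stimulated with EC50 EGF plus compound for 5 hours, and AC50 values came from titrations.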

[3] = target: Cytochrome P450 1A2 (Homo sapiens) (UniProt P05177); assay: p450-cyp1a2 (AID 410; calls by dose curve; further: potency means the concentration at half of the fitted maximal effect;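 on activity change, negative = inhibition: -100% = full effect of reference inhibitor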); conditions: recombinant CYP1A2, luciferin-ME demethylation, luminescence; series mostly up to 57 µM
Chain of Cytochrome P450 1A2 (Homo sapiens) (P05177 whole entry, looked up): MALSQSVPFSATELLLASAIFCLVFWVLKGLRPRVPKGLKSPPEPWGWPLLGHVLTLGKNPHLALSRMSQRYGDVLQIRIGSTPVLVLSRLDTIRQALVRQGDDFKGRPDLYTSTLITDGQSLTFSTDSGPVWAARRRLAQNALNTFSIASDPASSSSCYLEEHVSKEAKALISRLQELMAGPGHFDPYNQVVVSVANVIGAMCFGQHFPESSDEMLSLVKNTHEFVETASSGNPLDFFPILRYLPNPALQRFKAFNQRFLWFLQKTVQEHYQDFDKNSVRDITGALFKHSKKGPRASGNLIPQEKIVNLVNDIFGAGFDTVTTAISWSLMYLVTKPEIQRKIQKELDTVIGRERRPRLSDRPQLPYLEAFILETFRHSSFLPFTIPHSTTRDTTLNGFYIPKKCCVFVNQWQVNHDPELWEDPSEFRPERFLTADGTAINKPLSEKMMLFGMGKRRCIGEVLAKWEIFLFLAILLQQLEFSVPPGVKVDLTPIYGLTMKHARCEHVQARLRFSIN
How it was run: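 20nM CYP1A2 with 100uM Luciferin-ME (at Km) in 100mM KPO4; compound preincubated 10 min, NADPH regeneration added, 60 min at room temperature. Luciferin quantified by luminescence after detection reagent; normalized to 57 uM furafylline.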

[4] = NFAT Signaling Pathway (AID 444; active means well fitted curve in either direction with a large enough effect, not every such curve was filed as active;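 further: carbachol stimulus at about its EC50 of 1 µM final; on the % scale 0 is the no-effect control and ±100 the full control effect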); conditions: Jurkat NFAT-bla M1, carbachol, beta-lactamase ratio, 5 h; at 7.69 µM (top of the series) unless noted
How it was run: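 Jurkat cells carrying an NFAT-driven β-lactamase reporter and co-transfected muscarinic M1 receptor were treated with compound plus carbachol (1 uM final, an EC50 level) for 5 h at 37 °C. CCF4 loading followed for 1 h at RT; 460/530 nm ratio gave %activity.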

[5] = target: Glucocorticoid receptor (Homo sapiens) (UniProt P04150); assay: GR-GFP Redistribution (AID 450;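 active means compounds whose dose series gives a full or clear partial fitted curve of increased nuclear translocation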; further: potency means the concentration at half of the fitted maximal effect); conditions: U2OS GR-GFP nuclear translocation, laser cytometry, 2 h
Chain of Glucocorticoid receptor (Homo sapiens) (P04150 whole entry, looked up, the tested form may be a part): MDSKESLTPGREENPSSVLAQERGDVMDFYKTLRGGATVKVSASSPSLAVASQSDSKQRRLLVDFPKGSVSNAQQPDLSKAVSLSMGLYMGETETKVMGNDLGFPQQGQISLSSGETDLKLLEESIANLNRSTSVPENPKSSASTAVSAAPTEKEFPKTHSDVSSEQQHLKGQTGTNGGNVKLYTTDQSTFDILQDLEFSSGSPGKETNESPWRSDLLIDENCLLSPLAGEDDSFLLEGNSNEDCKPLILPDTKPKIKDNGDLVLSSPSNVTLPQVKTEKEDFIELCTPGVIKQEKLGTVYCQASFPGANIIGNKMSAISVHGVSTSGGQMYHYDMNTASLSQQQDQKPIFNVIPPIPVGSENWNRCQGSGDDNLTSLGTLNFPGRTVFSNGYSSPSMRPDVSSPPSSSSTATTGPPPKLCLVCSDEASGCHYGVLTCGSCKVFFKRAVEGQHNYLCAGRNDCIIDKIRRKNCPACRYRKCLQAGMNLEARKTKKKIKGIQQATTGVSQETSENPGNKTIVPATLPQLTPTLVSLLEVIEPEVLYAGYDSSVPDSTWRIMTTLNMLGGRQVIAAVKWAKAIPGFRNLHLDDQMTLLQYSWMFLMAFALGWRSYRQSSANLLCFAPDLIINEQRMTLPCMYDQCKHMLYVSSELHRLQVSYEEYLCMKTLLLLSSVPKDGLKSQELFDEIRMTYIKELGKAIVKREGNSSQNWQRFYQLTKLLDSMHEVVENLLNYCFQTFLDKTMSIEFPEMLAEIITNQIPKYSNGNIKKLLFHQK

[6] = target: Glucocorticoid receptor (Homo sapiens) (UniProt P04150); assay: GR-EFC Redistribution (AID 451; calls by dose curve; further: potency means the concentration at half of the fitted maximal effect); conditions: CHO-K1 GR-EFC translocation, beta-gal luminescence, 2 h
How it was run: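 CHO-K1 cells stably expressing nuclear-localized β-gal enzyme acceptor and GR fused C-terminally to the enzyme donor fragment; ligand-driven nuclear translocation restores β-gal by complementation. Compounds titrated up to 46 uM final, 2 h at 37 °C; luminescence read.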

[7] = target: Mitogen-activated protein kinase 10 (Mus musculus) (UniProt Q61831); assay: JNK3 AlphaScreen Assay (AID 530; active means well fitted curve in either direction with a large enough effect, not every such curve was filed as active;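 further: kinase came from lysate of stimulated human HepG2 cells; signal reports phosphorylation of biotinylated GST-cJun 1-79 at Ser73 with 10 µM ATP; on the % scale 0 is the no-effect control and ±100 the full control effect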); conditions: JNK3 lysate, c-Jun phosphorylation; series mostly up to 57.1 µM
How it was run: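 Inhibitors reduce antibody binding to phosphorylated biotin-cJun, lowering AlphaScreen luminescence. Lysates from HepG2 cells pre-activated by IL-1beta plus TNF-alpha supplied JNK3; compounds were titrated.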

[8] = target: 3',5'-cyclic-AMP phosphodiesterase 4B (Homo sapiens) (UniProt Q07343); assay: qHTS Assay for Inhibitors of PDE-IV (AID 607; active means well fitted activation curve with a large enough effect in the main read-out, with a control signal flat, not every such curve was filed as active; further: potency means the concentration at half of the fitted maximal effect); conditions: HEK293 ACTOne CNG channel cells, membrane potential fluorescence; series mostly up to 22.9 µM
Chain of 3',5'-cyclic-AMP phosphodiesterase 4B (Homo sapiens) (Q07343 whole entry, looked up): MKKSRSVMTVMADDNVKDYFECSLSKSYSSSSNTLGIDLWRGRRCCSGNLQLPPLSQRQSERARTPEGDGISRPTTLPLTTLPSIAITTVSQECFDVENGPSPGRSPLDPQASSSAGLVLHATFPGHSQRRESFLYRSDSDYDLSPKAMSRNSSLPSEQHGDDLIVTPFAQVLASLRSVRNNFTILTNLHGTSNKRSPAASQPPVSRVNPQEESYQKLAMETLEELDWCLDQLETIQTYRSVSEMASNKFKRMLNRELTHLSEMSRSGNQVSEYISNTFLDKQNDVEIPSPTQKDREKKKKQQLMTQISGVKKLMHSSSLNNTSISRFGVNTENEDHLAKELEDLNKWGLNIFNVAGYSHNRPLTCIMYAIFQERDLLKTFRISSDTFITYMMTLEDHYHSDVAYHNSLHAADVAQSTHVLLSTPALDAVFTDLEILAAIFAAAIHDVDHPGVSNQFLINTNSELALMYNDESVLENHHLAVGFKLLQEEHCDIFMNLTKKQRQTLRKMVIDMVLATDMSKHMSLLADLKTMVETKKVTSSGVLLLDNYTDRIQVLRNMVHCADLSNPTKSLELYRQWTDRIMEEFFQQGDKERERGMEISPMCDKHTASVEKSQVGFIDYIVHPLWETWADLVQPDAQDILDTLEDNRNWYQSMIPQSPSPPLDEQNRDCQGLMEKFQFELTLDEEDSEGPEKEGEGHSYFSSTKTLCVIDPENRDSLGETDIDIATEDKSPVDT
How it was run: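 Live HEK293 cells with a modified cyclic nucleotide-gated (CNG) channel report intracellular cAMP via membrane-potential dye fluorescence (ex 535/em 590 nm). Endogenous PDE-IV was targeted. Compounds were tested at up to 22.9 uM final; RO 20-1724 100 uM served as control.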

[9] = target: Cytochrome P450 3A4 (Homo sapiens) (UniProt P08684); assay: qHTS Assay for Activators of Cytochrome P450 3A4 (AID 885); conditions: recombinant CYP3A4, Luciferin-PPXE luminescence, 60 min; series mostly up to 57.1 µM; further: nearly all actives have a fitted effect of over 65% in size
Chain of Cytochrome P450 3A4 (Homo sapiens) (P08684 whole entry, looked up): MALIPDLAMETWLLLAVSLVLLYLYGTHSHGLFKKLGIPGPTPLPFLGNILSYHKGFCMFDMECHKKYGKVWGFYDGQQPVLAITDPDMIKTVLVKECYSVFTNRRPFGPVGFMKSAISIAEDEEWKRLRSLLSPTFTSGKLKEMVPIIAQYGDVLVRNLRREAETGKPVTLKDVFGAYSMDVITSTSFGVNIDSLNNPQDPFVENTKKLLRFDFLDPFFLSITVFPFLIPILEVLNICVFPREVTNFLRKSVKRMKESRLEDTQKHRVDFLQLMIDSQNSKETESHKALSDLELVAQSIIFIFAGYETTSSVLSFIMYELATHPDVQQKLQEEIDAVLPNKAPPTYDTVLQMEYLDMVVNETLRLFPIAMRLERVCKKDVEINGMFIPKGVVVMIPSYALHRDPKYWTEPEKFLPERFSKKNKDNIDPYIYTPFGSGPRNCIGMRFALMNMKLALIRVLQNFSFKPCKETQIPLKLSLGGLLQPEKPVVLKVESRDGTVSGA
How it was run: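 Quantitative HTS format: compounds preincubated with 20nM human CYP3A4 and Luciferin-PPXE substrate at KM, reaction started by NADPH regeneration, stopped after 60 min, luciferase luminescence read 20 min later.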

[10] = target: Dual specificity protein kinase CLK4 (Homo sapiens) (UniProt Q9HAZ1); assay: qHTS Assay for Inhibitors of CDC-like Kinase 4 (Kinase-Glo Assay) (AID 1770); conditions: recombinant Clk4, Kinase-Glo ATP depletion luminescence; series mostly up to 66.7 µM; further: on the % scale 0 is the no-effect control and ±100 the full control effect; nearly all actives have a fitted effect of over 65% in size
Chain of Dual specificity protein kinase CLK4 (Homo sapiens) (Q9HAZ1 whole entry, looked up): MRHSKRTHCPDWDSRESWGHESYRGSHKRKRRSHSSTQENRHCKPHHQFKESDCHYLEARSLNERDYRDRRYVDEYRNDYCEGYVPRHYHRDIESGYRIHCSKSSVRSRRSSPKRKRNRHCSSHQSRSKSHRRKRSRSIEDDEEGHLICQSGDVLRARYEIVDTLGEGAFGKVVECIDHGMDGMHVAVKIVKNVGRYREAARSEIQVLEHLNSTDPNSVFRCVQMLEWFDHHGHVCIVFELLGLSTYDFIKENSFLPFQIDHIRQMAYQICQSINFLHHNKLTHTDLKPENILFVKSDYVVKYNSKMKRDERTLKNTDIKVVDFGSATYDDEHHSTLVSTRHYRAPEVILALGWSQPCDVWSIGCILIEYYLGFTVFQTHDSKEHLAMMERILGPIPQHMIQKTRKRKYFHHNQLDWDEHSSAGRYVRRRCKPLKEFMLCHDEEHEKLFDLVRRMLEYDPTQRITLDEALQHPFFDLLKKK
How it was run: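 Readout: Kinase-Glo luminescence from ATP left after a 4.5 h room-temperature reaction of 25 nM Clk4 with 100 uM RS peptide and 1 uM ATP (final). Buffer: 25 mM Tris pH 7.5, 10 mM MgCl2.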

[11] = target: Dual specificity protein kinase CLK4 (Homo sapiens) (UniProt Q9HAZ1); assay: qHTS Assay for Inhibitors of CDC-like Kinase 4 (ADP-Glo Assay) (AID 1771); conditions: recombinant CLK4, ADP-Glo luminescence; series mostly up to 80 µM; further: on the % scale 0 is the no-effect control and ±100 the full control effect; nearly all actives have a fitted effect of over 70% in size
How it was run: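 25 nM Clk4 with 100 uM RS repeat peptide and 1 uM ATP (final) in buffer with 2 mM MgCl2, 0.5 mM EGTA, 2.5 mM DTT, 0.01% Triton X-100; 1 h at room temperature; ADP-Glo luminescence for ADP formed.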

[12] = target: Dual specificity protein kinase CLK4 (Homo sapiens) (UniProt Q9HAZ1); assay: qHTS Assay for Inhibitors of CDC-like Kinase 4 (ADP-FP Assay) (AID 1795); conditions: Transcreener ADP fluorescence polarization; series mostly up to 50 µM;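 further: recombinant human CLK4 phosphorylating RS repeat peptide at 1 µM ATP; on the % scale 0 is the no-effect control and ±100 the full control effect; nearly all actives have a fitted effect of over 60% in size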
How it was run: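 FP readout: Orange Transcreener ADP2 tracer (4 nM) plus ADP antibody, read after 30 min at room temperature. Kinase step: 6.25 nM Clk4, 100 uM RS peptide, 1 uM ATP, pH 7.5, 1 h.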

[13] = target: Ubiquitin carboxyl-terminal hydrolase 1 (Homo sapiens) (UniProt O94782); assay: Inhibitors of USP1/UAF1: Pilot qHTS (AID 504865); conditions: purified USP1/UAF1, Ub-rhodamine cleavage fluorescence; series mostly up to 54.9 µM;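 further: rhodamine fluorescence freed from ubiquitin-rhodamine substrate followed over time; top concentration of the series differs between compounds; on the % scale 0 is the no-effect control and ±100 the full control effect; nearly all actives have a fitted effect of over 35% in size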
Chain of Ubiquitin carboxyl-terminal hydrolase 1 (Homo sapiens) (O94782 whole entry, looked up): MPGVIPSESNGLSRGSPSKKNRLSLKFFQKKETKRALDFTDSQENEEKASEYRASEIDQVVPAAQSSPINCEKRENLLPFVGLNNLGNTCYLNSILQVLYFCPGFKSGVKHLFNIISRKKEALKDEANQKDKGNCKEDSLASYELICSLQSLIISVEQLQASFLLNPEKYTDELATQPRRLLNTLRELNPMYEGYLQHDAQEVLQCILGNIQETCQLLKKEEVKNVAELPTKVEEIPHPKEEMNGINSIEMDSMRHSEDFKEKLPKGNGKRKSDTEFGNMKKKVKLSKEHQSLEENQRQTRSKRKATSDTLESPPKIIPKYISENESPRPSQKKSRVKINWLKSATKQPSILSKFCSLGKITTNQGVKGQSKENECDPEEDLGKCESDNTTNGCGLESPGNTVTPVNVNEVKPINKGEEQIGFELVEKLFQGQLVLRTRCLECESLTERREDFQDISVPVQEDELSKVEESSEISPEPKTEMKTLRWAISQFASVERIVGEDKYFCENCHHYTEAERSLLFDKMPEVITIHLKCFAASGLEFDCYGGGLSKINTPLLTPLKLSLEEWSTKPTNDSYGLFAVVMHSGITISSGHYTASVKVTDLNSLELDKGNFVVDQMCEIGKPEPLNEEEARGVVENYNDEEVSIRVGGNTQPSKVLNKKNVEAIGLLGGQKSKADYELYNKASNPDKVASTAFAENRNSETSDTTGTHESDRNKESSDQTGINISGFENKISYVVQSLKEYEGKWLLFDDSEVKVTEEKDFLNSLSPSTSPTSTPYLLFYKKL
How it was run: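 1nM USP1/UAF1 + cpd, 15 min RT; start w/ Ub-Rho 150nM final; kinetic FL 480/540 nm, 6 reads q60 s. Buffer 50mM HEPES pH 7.8, 0.5mM EDTA, 1mM TCEP, 0.01% Tween-20, 0.1 mg/ml BSA.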

[14] = Primary qHTS for small molecule stabilizers of the endoplasmic reticulum resident proteome: Secreted ER Calcium Modulated Protein (SERCaMP) assay (AID 1508630); conditions: SH-SY5Y GLuc-SERCaMP (Gaussia luciferase released on ER calcium loss) secretion, thapsigargin, luminescence; series mostly up to 38.4 µM; further: on the % scale 0 is the no-effect control and ±100 the full control effect
How it was run: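 GLuc-SERCaMP-expressing SH-SY5Y cells, pretreated 16 h with compound, are challenged with thapsigargin to empty ER calcium stores; after 4 h, coelenterazine is added directly to the medium and luminescence is imaged.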

[15] = qHTS Assay for Identification of Small Molecule Agonists for Hypoxia Response Element Signaling Pathway (AID 914; active means well fitted activation curve with a large enough effect in the signal ratio, with a control signal flat, not every such curve was filed as active; the % refers to the signal ratio; further: potency means the concentration at half of the fitted maximal effect); conditions: ME-180 HRE-bla reporter, beta-lactamase ratio, CoCl2, 17 h; activation: stronger effect = higher value
How it was run: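 Read-out: CCF4 FRET ratio of 460nm to 530nm emission (excitation 405nm) after 2.5 hours at room temperature, taken from HRE-bla ME-180 cells that had been exposed to compound and EC50 CoCl2 for 17 hours.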

[16] = Stat Signaling Pathway (AID 446; active means well fitted curve in either direction with a large enough effect, not every such curve was filed as active); conditions: ME-180 (cervical carcinoma) SIE beta-lactamase reporter, IL-6 stimulated, 5 h; at 7.69 µM (top of the series) unless noted
How it was run: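 IL-6/STAT signaling read in ME-180 cells via an SIE beta-lactamase reporter. Stimulus was 40 pM IL-6 (its AC50) for 5 hrs, so both activation and inhibition register.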

N#CCCn1c(=O)c(CCc2ccccc2)nc2cnc(Nc3ccccc3)nc21
inactive: Potency [1] > 11.4 µM | activity change, negative = inhibition [2] -27.7% | Potency [3] | activity change, negative = inhibition [4] -25.2% | Potency [5] > 9.22 µM | Potency [6] > 46 µM | Potency [7] | Potency [8] | Potency [9] | Potency [10] | Potency [11] | Potency [12] | Potency [13] | outcome [14]

O=c1c(-c2cc(F)cc(F)c2)nc2cnc(N3CCOCC3)nc2n1CCc1ccccc1
inactive: Potency [1] > 11.4 µM | activity change, negative = inhibition [2] 29.6% | Potency [5] > 9.22 µM | Potency [6] > 46 µM | Potency [7] | Potency [8] | Potency [10] | Potency [11] | Potency [12] | Potency [13] | outcome [14]
active: Potency [3] 2.51 µM

Cn1cc(-c2nc3cnc(N4CCNCC4)nc3n(-c3ccccc3)c2=O)c2ccccc21
active: Potency [3] 15.8 µM | Potency [15] 3.98 µM
inactive: Potency [1] > 11.4 µM | activity change, negative = inhibition [2] 22.4% | activity change, negative = inhibition [4] 24.6% | Potency [5] > 9.22 µM | Potency [6] > 46 µM | Potency [8] | Potency [9] | Potency [10] | Potency [11] | Potency [12] | Potency [13] | outcome [14]

CN(C)c1ncc2nc(-c3ccc(Cl)cc3)c(=O)n(C)c2n1
inactive: Potency [1] > 11.4 µM | activity change, negative = inhibition [2] 24.8% | Potency [5] > 9.22 µM | Potency [6] > 46 µM | Potency [7] | Potency [8] | Potency [10] | Potency [11] | Potency [12] | Potency [13] | outcome [14]
active: Potency [3] 1.58 µM

COc1cccc(Cn2c(=O)c(-c3ccc(F)cc3)nc3cncnc32)c1
inactive: Potency [1] > 11.4 µM | activity change, negative = inhibition [2] -16.6% | activity change, negative = inhibition [4] -9.33% | activity, negative = inhibition [16] -13.6% | Potency [5] > 9.22 µM | Potency [6] > 46 µM | Potency [7] | Potency [10] | Potency [11] | Potency [12] | Potency [13] | outcome [14]

O=c1c(-c2ccc(F)cc2)nc2cncnc2n1Cc1ccccc1
inactive: Potency [1] > 11.4 µM | activity change, negative = inhibition [2] -5.88% | activity change, negative = inhibition [4] -16.1% | activity, negative = inhibition [16] 9.13% | Potency [5] > 9.22 µM | Potency [6] > 46 µM | Potency [7] | Potency [10] | Potency [11] | Potency [12] | Potency [13] | outcome [14]

COCCn1c(=O)c(-c2ccc(F)cc2)nc2cnc(N(C)C)nc21
active: Potency [3] 2 µM | Potency [8] 1.58 µM
inactive: Potency [1] > 11.4 µM | activity change, negative = inhibition [2] -1.02% | activity change, negative = inhibition [4] 10.7% | Potency [5] > 9.22 µM | Potency [6] > 46 µM | Potency [10] | Potency [11] | Potency [12] | Potency [13] | outcome [14]
